Our source for the growth values is PubChem BioAssay (NCI).

About 83,000 compounds went through this panel and 20% of them were active in at least one assay; those are over-represented in the sample as a whole.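 Percent growth is the endpoint: 0 to 100 indicates growth inhibition (40 means 60% inhibition), 0 means no net growth, and negative values indicate cell death.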 Values without a mark were called inactive. Activity calls are given as the source filed them. How the source made its calls: active means growth percent below 10; inactive means the rest.

The test system of this experiment is OVCAR-5 ovarian. Kind of experiment: NCI-60 one-dose screen, 48 h (100 = growth as untreated, 0 = no growth, -100 = all killed). The following applies: 10 µM.
Turning to `Nc1nc(-c2ccccc2)cc(-c2cc3ccccc3nc2Cl)n1`, the growth was 97.8%.
The result for `O=C(Cn1cc(CSc2nnc3oc4ccccc4n23)nn1)Nc1ccc(Br)cc1` reads 91.6%.
Regarding `O=c1oc2ccc(-c3ccc(F)cc3F)cc2c(=O)n1-c1ccc(F)c(Cl)c1`, the growth was -5.91% (active).
For the compound `CN1CCN(c2ccc(Nc3nc(NCCCNC(=O)c4ccc(F)cc4)c4sccc4n3)cc2)CC1`, the growth was 78.2%.
`CO[C@@H]1CSS[C@H]1Cn1nc(-c2ccc(Oc3ccccc3)cc2)c2c(N)ncnc21`: the growth was 82.3%.
The result for `CC(=O)Nc1ccc(-n2cnc3cc(-c4ccc(O)cc4)ccc32)cc1C` reads 72.7%; that for `COC(=O)CC1CC1C1Cc2c(nc(N(C)S(C)(=O)=O)nc2C(C)C)-c2ccc(F)cc21` (stereo not given), 90%; that for `CC(=O)Nc1nc(-c2ccc(N3CCN(C)CC3)c(NS(=O)(=O)c3ccc(C(F)(F)F)cc3)c2)cs1`, 44.8%.
`Cc1ccc(-c2ccc(SCC(=O)Nc3ccc(Cl)c(C(F)(F)F)c3)nn2)cc1`: the growth was 39.1%.
The value for `c1ccc(C(=C(c2ccc(OCCN3CCCCC3)cc2)c2ccc(OCCN3CCCCC3)cc2)C2CCCC2)cc1` was -22.5% (active); that for `O=C(O)CCCCCCCCCCN1C(=O)/C(=C/c2cnc(-c3ccccc3)s2)SC1=S` was 109%; that for `CCN(CC)CCOc1ccc(C(=C(C)c2ccccc2)c2ccc(OCCN(CC)CC)cc2)cc1` was 24.9%.
As for `Cc1ccc(C(=O)Nc2ccc(-n3c(C)nc4c(cnn4-c4ccccc4)c3=O)cc2)cc1`, the growth was 86%.
The value for `COc1ccc2[nH]c(O)c(N=NC(=O)COc3ccc(NC(=O)Nc4ccc(Cl)c(Cl)c4)cc3)c2c1` was -21.8% (active).
For `O=C1NC(=NC23CC4CC(CC(C4)C2)C3)N/C1=C\c1ccc2ncccc2n1`, the growth is -40.4% (active).
The result for `COC(=O)C(Cc1ccc(O)c(O)c1)NC(=O)C(CSC/C=C(\C)CCCC(C)CCCC(C)CCCC(C)C)NC(C)=O` (stereo not given) reads 28%.
The result for `O=C(Nc1ccncc1)c1ccc(-n2c(=O)[nH]c3ccccc3c2=O)cc1` reads 100%.
On to `CCCCCc1ccc(S(=O)(=O)N(C(C)=O)c2cc(-c3csc(N(C)C(C)=O)n3)ccc2N2CCN(C)CC2)cc1`, for which the growth was 57.6%.
The value for `COc1ccc(-c2ccc(/C=N/NC(=O)c3[nH]c4ccc(Br)cc4c3-c3ccccc3)s2)cc1` was 12.8%; that for `CC(C)CCSc1nc(NC2CC2)c(C#N)c(-c2ccc(C(C)C)cc2)n1` was 111%.
The result for `O=C(Nc1nc2ccc([N+](=O)[O-])cc2s1)Nc1ccccc1I` reads 5.55% (active); that for `Cc1ccc(CSc2nc(Cl)c(C#N)c(-c3ccc(F)cc3)n2)cc1`, 94.1%.
The value for `CCN1CCN(c2ccc(NC(=O)Nc3ccc(-c4cc(C(=O)NC)c5ncccc5n4)cc3)cc2C(F)(F)F)CC1` was -100% (active); that for `COc1ccccc1NCc1ccc(CO)n1-c1ccc(C)cc1` was 111%; that for `CCCCCCCCCCCCCCCCCCCC(=O)NCCc1c[nH]c2ccc(OC(=O)NOCCOCCOCCOCCOCCOCCOCCOCCOCCOCCOCCOCCOCCOCCOCCOCCOCCOCCOCCOCCOCCOCCOC)cc12` was -5.89% (active).
Consider `CC(=O)NCC1=C(C)C=C2C(=O)[C@](C)(O)C3(CC3)C(C)=C21`, for which the growth is -28.8% (active).
Take `Cc1cccc2cc(-c3cc(-c4ccccc4)nc(=S)[nH]3)c(Cl)nc12`: the growth is 108%.
In the case of `CO[C@H]1CSS[C@@H]1Cn1nc(-c2ccc(Oc3ccccc3)cc2)c2c(N)ncnc21`, the growth was 28.5%.
Turning to `CNC(=O)c1cc(-c2ccc(NC(=O)Nc3ccc(C)cc3)cc2)nc2cccnc12`, the growth was 105%.
For `O=C(Cn1cc(CSc2nnc3oc4ccccc4n23)nn1)Nc1cccc(Cl)c1`, the growth was 87.8%.
With `O=C(Nc1cc(Cl)cc(Cl)c1)Nc1cc(Cl)cc(Cl)c1`, the growth was 1.87% (active).
The result for `C=CC(=O)Nc1ccc(C(=O)/C=C/c2ccc(N(C)CCF)cc2)c(O)c1` reads -49.3% (active); that for `CC(=C(c1ccc(OCCN2CCCCCC2)cc1)c1ccc(OCCN2CCCCCC2)cc1)c1ccc(Cl)cc1`, -100% (active); that for `Cc1ccc(C(C)C)cc1NC(=O)c1ccccc1O`, 96.2%.
The value for `C=CC(=O)Nc1nc(-c2cccc(NS(=O)(=O)c3cccc4c(N(C)C)cccc34)c2)cs1` was -61.6% (active).
The result for `CC(C)NC(=O)c1cc(-c2ccc(NC(=O)Nc3ccc(N4CCN(C)CC4)c(C(F)(F)F)c3)cc2)nc2cccnc12` reads -99.5% (active); that for `COc1ccc2[nH]c(=O)c(CSc3nccc(-c4ccc(Cl)cc4)n3)cc2c1`, 50.9%; that for `O=C1Nc2cc(Cl)ccc2/C1=C/c1ccc(OCc2ccc(Br)cc2F)cc1`, 25.2%.
On to `O=C(N/N=C/c1ccc(B(O)O)o1)c1[nH]c2ccc(Br)cc2c1-c1ccccc1`, for which the growth is 43.5%.
Take `CCCS(=O)(=O)c1oc(-c2ccc(F)cc2)nc1S(=O)(=O)c1ccc(F)cc1`: the growth was -68.3% (active).
